Measured values reported in PubChem BioAssay (NCATS).
Records with an inconclusive call do not appear. A number with no mark means an inactive call. Activity calls are given as the source filed them. Calls follow the shape of the dose curve; as a rule, active = well fitted inhibition curve with a large enough effect; inconclusive = small, poorly fitted or top-dose-only effect; inactive = no such curve, though single readings can be large or run the other way.

target: Rap guanine nucleotide exchange factor 4 (Homo sapiens) (UniProt Q8WZA2); assay: Confirmatory qHTS for antagonist of cAMP-regulated guanine nucleotide exchange factor 4 (EPAC2) (AID 1645885); settings: EPAC2 Rap1B-BODIPY-GDP exchange fluorescence, biochemical; series mostly up to 12.7 µM; activity change, negative = inhibition: at the top concentration; also: nearly all actives have a fitted effect of over 25% in size
% is scaled to controls: 0 for no effect and ±100 for the full control effect; potency is read from the fitted curve at half-maximal effect.

Rap guanine nucleotide exchange factor 4 (Homo sapiens), sequence (Q8WZA2 whole entry, looked up): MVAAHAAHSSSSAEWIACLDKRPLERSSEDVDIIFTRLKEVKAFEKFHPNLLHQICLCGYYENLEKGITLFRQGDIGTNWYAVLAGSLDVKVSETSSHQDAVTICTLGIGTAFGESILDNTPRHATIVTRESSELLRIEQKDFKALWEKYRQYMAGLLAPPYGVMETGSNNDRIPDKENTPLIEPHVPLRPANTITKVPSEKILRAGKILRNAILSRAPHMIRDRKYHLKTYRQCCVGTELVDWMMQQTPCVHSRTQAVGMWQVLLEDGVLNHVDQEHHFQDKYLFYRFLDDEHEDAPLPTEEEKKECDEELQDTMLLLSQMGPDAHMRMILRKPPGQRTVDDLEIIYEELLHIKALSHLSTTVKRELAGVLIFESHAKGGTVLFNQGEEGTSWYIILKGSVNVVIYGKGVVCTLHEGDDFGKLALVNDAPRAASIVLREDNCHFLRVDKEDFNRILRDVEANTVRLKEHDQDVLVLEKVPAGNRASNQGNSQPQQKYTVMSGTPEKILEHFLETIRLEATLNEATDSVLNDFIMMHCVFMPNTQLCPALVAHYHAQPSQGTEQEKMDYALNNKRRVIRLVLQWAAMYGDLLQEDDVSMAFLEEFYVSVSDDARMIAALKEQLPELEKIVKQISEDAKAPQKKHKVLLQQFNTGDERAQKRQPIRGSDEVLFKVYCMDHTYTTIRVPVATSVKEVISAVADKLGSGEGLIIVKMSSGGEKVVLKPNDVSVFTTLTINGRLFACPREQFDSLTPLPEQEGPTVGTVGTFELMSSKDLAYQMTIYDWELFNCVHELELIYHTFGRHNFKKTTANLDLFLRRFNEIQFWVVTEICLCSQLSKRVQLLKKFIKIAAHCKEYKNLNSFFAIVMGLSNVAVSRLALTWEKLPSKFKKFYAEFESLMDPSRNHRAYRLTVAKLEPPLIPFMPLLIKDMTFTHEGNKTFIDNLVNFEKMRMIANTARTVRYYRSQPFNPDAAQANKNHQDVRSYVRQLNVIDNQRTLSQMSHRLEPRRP

SMILES	activity change, negative = inhibition	outcome	Potency
CC(=O)c1cccc(NC(=O)c2c(-c3ccccc3)c(-c3ccccc3)nn(C)c2=O)c1	-11%		
COc1cc(NC(=O)c2cnc(N)s2)cc(C(=O)Nc2cccc(C(F)(F)F)c2)c1	-10.5%		
CCC(Oc1ccccc1)C(=O)Nc1ccccc1N1CCCCC1 (stereo not given)		inactive	
COc1cc(OC)c(-c2c3cc(O)c(=O)cc-3oc3cc(O)c(O)cc23)cc1OC	199% [at 114 µM]		
CCC(=O)NC(c1ccc(C)cc1)c1ccc2cccnc2c1O (stereo not given)			5.36 µM (active)
CCOc1ccc2oc(C(=O)N(C)CC(=O)Nc3ccc(OCC)c(OCC)c3)c(C)c2c1	94.9% [at 114 µM]		
CCN1C(=O)c2cccc3c(N)ccc(c23)C1=O			75.7 µM (active)
CC(C)c1ccc(NC(=O)COC(=O)C2=COCCO2)cc1	-11.7%		
O=C1c2cccc3c(O)ccc(c23)C(=O)N1Cc1ccccc1			75.7 µM (active)
Cc1cc(C(=O)Nc2ccon2)c(C)o1			84.9 µM (active)
COc1ccc(CCNc2oc(-c3ccc(C)cc3)nc2C#N)cc1OC	5.03%		
Cc1ccc([N+](=O)[O-])cc1S(=O)(=O)N1CCC(C)CC1	-17.4% [at 114 µM]		
C=CCn1c(SCC(=O)NC(N)=O)nnc1-c1cc2c(s1)CCC(CC)C2 (stereo not given)	-16.6% [at 114 µM]		
CN1CCN(C2=CC3=CC(=C(C#N)C#N)CCC3CC2)CC1 (stereo not given)			6.75 µM (active)
Cc1cc(Nc2ncc(Cl)cc2Cl)n(-c2ccccc2C)n1			16.9 µM (active)
Cn1cc(C(CO)Cc2ccccc2)c2ccccc21 (stereo not given)	-7.21%		
CCOC(=O)c1cnc2ccc(OC)cc2c1Nc1ccc(N2CCN(C)CC2)cc1	-1.62%		
O=C(O)c1ccc2c(c1)C(=O)N(c1ccc(/C=C/C(=O)c3ccccc3)cc1)C2=O	-12.5%		
CCOc1cc(/C=C(\C#N)C(=O)Nc2cccc(C(=O)O)c2)cc(Br)c1OC(=O)c1ccc(OC)cc1			12 µM (active)
COc1ccc(C(CC(=O)N2CCCC2)c2ccc(F)cc2)cc1 (stereo not given)	-16.6%		

SMILES	activity change, negative = inhibition	outcome	Potency
Cc1ccc(S(=O)(=O)N2[C@@H](c3ccccc3)C(C(=O)O)=CC[C@H]2c2ccc(C(C)C)cc2)cc1	117% [at 114 µM]		
COc1cccc(C(=O)C(CCC#N)c2ccccc2)c1 (stereo not given)	-22.5% [at 114 µM]		
Nc1ccc(-c2c3ccc(=O)cc-3oc3cc(O)ccc23)cc1C(=O)O	265% [at 114 µM]		
Cc1ccc(C)c(NC(=O)COC(=O)COc2cccc3c2OC(C)(C)C3)c1	-12.3%		
COc1ccc(N2CCOCC2)c(NC(=O)c2cccc3ccccc23)c1	-13.8%		
Cc1ccc2oc(=O)n(CCCOc3ccccc3Cl)c2c1	4.57%		
O=C1C(Cc2ccccc2)SC(=Nc2ccccc2)N1c1ccccc1 (stereo not given)	-13.9%		
CCNc1ccc2noc3c2c1C(=O)c1ccccc1-3			16.9 µM (active)
O=S(=O)(O)c1ccc(N=NNc2ccc(Br)cc2)cc1			26.9 µM (active)
Cc1csc(N=Nc2ccc(N(C)C)cc2)[n+]1[O-]			37.9 µM (active)
CCC(=O)N1c2ccc(S(=O)(=O)NCCc3ccc(C)cc3)cc2CC1C (stereo not given)	7.93% [at 114 µM]		
CC(=O)/C(C#N)=C1\NC(=O)C(Cc2cc(Cl)ccc2Cl)S1 (stereo not given)	-23.1%		
CCC1=NN(C(=O)c2ccc(Br)cc2)C(O)(c2ccccc2)C1 (stereo not given)	-0.478%		
O=C(C1CC1)N1CCN(c2ccc([N+](=O)[O-])cc2-n2cccc2)CC1	-23.7%		
CCOc1nc(C)cc(C)c1S(=O)(=O)c1cccc(Cl)c1			19 µM (active)
Cc1cc(OC(C)C(=O)NCc2ccccn2)c2c(C)c(Cc3ccccc3)c(=O)oc2c1 (stereo not given)	-9.13% [at 114 µM]		
O=C1c2cccc3c(O)ccc(c23)C(=O)N1Cc1ccco1			67.5 µM (active)
Cc1ccc(CNC(=O)c2c[nH]n3c(=O)c(Cc4ccc(F)cc4Cl)c(C)nc23)cc1	-18.6%		
O=[N+]([O-])c1ccc(N/N=C2/CCCCC2c2ccccn2)cc1 (stereo not given)	-3.62%		
CCOc1cc(/C=C2/SC(=S)NC2=O)ccc1OC(=O)c1ccco1			16.9 µM (active)
